SMN2 splice enh = qHTS Assay for Enhancers of SMN2 Splice Variant Expression | 210,000 compounds, 2.8% hits | HEK293 SMN2-luciferase splicing reporter, luminescence, 30-36 h | Potency, µM (highest dose often 46.1 µM), usual class: activators; also: nearly all actives have a fitted effect of over 55% in size
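HEK293 cells carry an SMN2 minigene-luciferase reporter in which exon 7 inclusion puts luciferase in frame. Cells were seeded at 2000 cells/well, attached for 10-12 hours, then exposed to compounds for 30-36 hours at 37C before ONE-Glo luminescence.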
ELG1 DNA repair = qHTS screen for small molecules that inhibit ELG1-dependent DNA repair in human embryonic kidney (HEK293T) cells expressing luciferase-tagged ELG1 | HEK293T ELG1-luciferase reporter, luminescence, 16 h; DNA damage induced by 5-fluorouridine | Potency, µM (top dose mostly 46.1 µM), hits mostly inhibitors | 330,000 compounds, 2.3% hits | AID 504467, 2011; also: nearly all actives have a fitted effect of over 55% in size
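Overnight (16 hr) co-exposure of 2,000 cells/well to 5-fluorouridine and compound at 37 °C preceded detection. Luciferase was quantified via ONE-Glo luminescence; loss of signal denotes inhibition.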
NPC1 prom act = qHTS Assay for NPC1 Promoter Activators | Huh7 NPC1 promoter luciferase reporter, 24 h | Potency, µM (series often up to 9.22 µM), usual class: activators | 320,000 compounds, 2.4% hits | AID 485313, 2010; also: nearly all actives have a fitted effect of over 60% in size
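Luminescence read-out of NPC1 promoter-driven luciferase in stably transfected Huh7 cells; compounds delivered in DMSO and left 24 h at 37C, 5% CO2, qHTS titration format.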
FLuc counter = qHTS profiling assay for firefly luciferase inhibitor/activator using purifed enzyme and Km concentrations of substrates (counterscreen for miR-21 project); Luciferin 4-monooxygenase (Photinus pyralis), P08659; purified FLuc, Km substrates, luminescence inhibition; Potency, µM (highest dose often 57.5 µM), usual class: inhibitors; 360,000 compounds, 6.9% hits; also: nearly all actives have a fitted effect of over 55% in size
Target sequence (P08659 whole entry, looked up): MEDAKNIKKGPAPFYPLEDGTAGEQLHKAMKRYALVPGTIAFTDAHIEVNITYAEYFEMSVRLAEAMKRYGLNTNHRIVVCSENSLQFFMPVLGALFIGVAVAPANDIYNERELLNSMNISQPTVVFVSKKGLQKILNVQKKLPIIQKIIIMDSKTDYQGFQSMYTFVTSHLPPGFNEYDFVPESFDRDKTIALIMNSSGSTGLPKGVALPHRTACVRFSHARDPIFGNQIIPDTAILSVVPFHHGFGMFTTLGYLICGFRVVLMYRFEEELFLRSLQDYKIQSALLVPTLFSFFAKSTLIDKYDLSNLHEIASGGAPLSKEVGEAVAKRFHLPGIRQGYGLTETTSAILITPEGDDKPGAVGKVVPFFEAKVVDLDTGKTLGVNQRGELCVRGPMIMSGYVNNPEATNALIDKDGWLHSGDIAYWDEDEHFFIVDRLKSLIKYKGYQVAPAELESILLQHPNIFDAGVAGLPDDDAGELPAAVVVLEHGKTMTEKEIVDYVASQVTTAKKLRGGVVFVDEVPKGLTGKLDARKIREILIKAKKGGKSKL
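Biochemical qHTS of compounds, final roughly 60 µM downward over six points, against 10 nM purified firefly luciferase using Km concentrations of substrates (10 uM D-luciferin, 10 uM ATP) in Tris acetate pH 7.5 buffer; luminescence output.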
ELG1 genotox = qHTS screen for small molecules that induce genotoxicity in human embryonic kidney (HEK293T) cells expressing luciferase-tagged ELG1; HEK293T ELG1-luciferase reporter, luminescence, 16 h; Potency, µM (top dose mostly 46 µM), usual class: activators; 330,000 compounds, 1.3% hits; AID 504466, 2011; also: nearly all actives have a fitted effect of over 60% in size
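16 hr compound incubation (37 °C, 5% CO2) of HEK293T cells carrying luciferase-tagged ELG1; luciferase then measured by ONE-Glo luminescence after 30 min at RT.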
Rab9 prom act = qHTS Assay for Rab9 Promoter Activators; Potency, µM (top dose mostly 9.22 µM), usual class: activators; AID 485297, 2010; 320,000 compounds, 2.8% hits; Huh7 Rab9 promoter-luciferase reporter, luminescence, 24 h; also: nearly all actives have a fitted effect of over 60% in size
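Huh7 reporter line, Rab9 promoter upstream of luciferase. Compound exposure 24 h at 37 °C in reduced-serum medium with 10% FBS. Read-out: luminescence.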
A number is an active result; - = inactive; ? = inconclusive; . = no result given; [ ] = remark or other dose. Only some compounds are listed: those with a hit (about 9.2% of all), similar ones and a draw of the others. Calls follow the shape of the dose curve; as a rule, active = well fitted curve in the direction sought with a large enough effect; inconclusive = small, poorly fitted or top-dose-only effect, or another doubt; inactive = no such curve, though single readings can be large; an effect the other way counts as inactive or inconclusive.

SMILES	SMN2 splice enh	ELG1 DNA repair	NPC1 prom act	FLuc counter	ELG1 genotox	Rab9 prom act
CC(=O)Nc1ccc(S(=O)(=O)Nc2cccc(-c3csc(C)n3)c2)cc1	.	?	-	-	-	-
CC(=O)c1cccc(NC(=O)CSc2nc(C3CC3)nc3ccccc23)c1	.	-	-	-	-	-
Fc1ccc(-c2noc(-c3ccc4c(c3)CCO4)n2)cc1	.	?	?	0.536µM	?	0.398µM
Clc1cccc(/C=N/Nc2nnc(Cl)c3ccccc23)c1	-	?	?	?	-	-
N#C/C(=C\c1ccc(F)cc1)c1nc(-c2ccco2)cs1	-	?	?	2.7µM	?	?
O=C(Nc1nc(-c2cccs2)cs1)c1ccc(Cl)s1	-	?	-	13.5µM	?	-
Cc1ccc(Cn2cccc(NC(=O)c3ccco3)c2=O)cc1	-	?	-	15µM	-	?
Cc1cccc(-c2nnc(SCC(=O)N3CCCC3)o2)c1	.	?	3.5µM	27µM	?	4µM
O=C(Nc1ccc([N+](=O)[O-])cn1)c1ccc2c(c1)OCO2	?	?	?	-	-	1.6µM
COc1cccc(NC(=O)CN(C)C(=O)CC(NC(=O)c2ccccc2Cl)c2ccccc2)c1 (stereo unspecified)	.	-	-	-	-	-
Cc1ccc(-n2cccn2)c(CN2CCCC(C(=O)c3sccc3C)C2)c1 (stereo unspecified)	.	16.4µM	-	-	-	-
Cc1c(-c2nc(N)nc(C3CC3)c2C)nc(N)nc1C1CC1	-[9.22 µM]	.	.	.	.	.
O=C1c2ccccc2CN1CCSC(=S)N1CCSCC1	-	?	?	24µM	-	3.2µM
NS(=O)(=O)c1ccc(CNC(=O)c2ccc(NS(=O)(=O)c3cccs3)cc2)cc1	.	?	.	.	-	.
NNc1nc2cc3c(cc2s1)OCCO3	.	?	1.6µM	6.7µM	?	1.6µM
COc1cc2c(cc1NC(=O)COc1cc(C)ccc1C)oc1ccccc12	-	.	.	-	.	.
O=[N+]([O-])c1ccc(Cl)c(CN2CCN(c3ncccn3)CC2)c1	.	-	-	-	-	-
COc1ccc(-c2nc3ccccc3c(C(=O)Nc3ccc(S(=O)(=O)Nc4cc(C)on4)cc3)c2C)cc1	-	13µM	-	?	-	-
OCC1OC(n2cnc3c(Cl)ncnc32)C(O)C1O (stereo unspecified)	-	.	.	.	.	.
COC(=O)c1sccc1NC(=O)CC1C(=O)NCCN1C(=O)Nc1ccc(OCc2ccccc2)cc1 (stereo unspecified)	.	12µM	-	?	-	-
CCOC(=O)c1c(NC(=O)CN2C(=O)NC3(CCCCC3C)C2=O)sc(C)c1CC (stereo unspecified)	.	?	-	-	?	-
CC1CCCC(NC(=O)CSc2ncccn2)C1C (stereo unspecified)	.	?	-	.	-	-
COc1ccc(NC(=O)Cn2cnc3sc(C)c(S(=O)(=O)N4CCN(C)CC4)c3c2=O)cc1OC	-	-	-	-	-	-
Cc1ccc2nc3ccc(N4CCN(C)CC4)nn3c(=O)c2c1	.	?	1.6µM	6µM	?	3.5µM
CCn1c(=O)c(CCC(=O)N2CCN(c3ccccn3)CC2)c(C)c2c(C)nn(-c3cccc(C)c3)c21	.	6.5µM	-	-	-	-
SMILES	SMN2 splice enh	ELG1 DNA repair	NPC1 prom act	FLuc counter	ELG1 genotox	Rab9 prom act
Cc1cccc(-n2c(C)cc(C=C3C(=O)c4ccccc4C3=O)c2C)c1	-	?	?	0.85µM	?	?
COc1cc2c(C(=O)N(C)c3ccc(F)cc3)cn(C)c(=O)c2cc1OC	.	-	-	-	-	-
CCN1CCN(C(=O)c2ccc(-c3nc4ccccc4s3)s2)CC1	11.2µM	?	?	?	-	2.24µM
O=C(Nc1cccc(Cl)c1)c1ccc(F)c(S(=O)(=O)N2CCN(c3ccccn3)CC2)c1	-	13µM	-	-	-	-
COc1ncccc1-c1nnn(-c2ccccc2)n1	.	?	1.8µM	3.4µM	8.2µM	0.71µM
Cc1ccc(C)c(OC(=O)C2CSC3(C)CCC(=O)N23)c1C (stereo unspecified)	.	-	-	-	-	-
Cc1c(CC(=O)O)c(=O)oc2cc3oc4c(c3cc12)CCCC4	.	-	-	27µM	-	-
COc1ccccc1C(=O)Nc1nc2cc3c(cc2s1)OCCO3	.	?	?	0.67µM	2.1µM	0.71µM
Cc1ccc(S(=O)(=O)NC(CC(C)C)C(=O)NCC(C)(C)N2CCOCC2)cc1 (stereo unspecified)	.	-	-	-	-	-
O=C(Cn1cnc2c(cnn2-c2ccccc2)c1=O)OCc1ccccc1	-	?	-	10.7µM	-	3.98µM
Cn1cccc1CC(=O)N/N=C/c1ccc(C(C)(C)C)cc1	.	?	-	17µM	-	?
COC(=O)c1[nH]c2ccc(Br)cc2c1NC(=O)CN1CCCc2ccccc21	-	8.2µM	-	-	-	-
Cc1cc(C)cc(NC(=O)CSCc2cc(=O)c3ccc(C)c(C)c3[nH]2)c1	.	.	.	-	.	.
COc1ccc(NC(=O)c2cccc(N3C(=O)c4cccc([N+](=O)[O-])c4C3=O)c2)cc1	.	?	-	8.5µM	-	-
Cc1ccc(S(=O)(=O)NCc2ccccc2)cc1C(=O)NC1CCC(C)CC1 (stereo unspecified)	.	?	?	?	?	1.26µM
CCCC(=O)c1ccc(OC(=O)c2c(-c3ccccc3Cl)noc2C)cc1	.	.	.	-	.	.
Cc1ccc(C(C(=O)NCC2CCCO2)N(Cc2ccccc2)C(=O)c2ccc(-c3ccccc3)[nH]2)o1 (stereo unspecified)	-	16µM	-	-	-	-
CCOc1ccccc1NC(=O)C1CCN(S(=O)(=O)c2ccccc2)CC1	-	.	.	-	.	.
C=CCn1cccc(C(=O)Nc2ccc(C)c(Cl)c2)c1=O	.	?	2.5µM	9.5µM	?	?
Cc1cc2nccc(-c3cccnc3)n2n1	-	-	-	-	-	-
CC(=O)C[C@@H](O)CC(=O)[C@@H]1OC(=O)[C@@H](C)CCCCc2ccccc21	.	-	.	.	-	.
CC#CCOC(=O)c1c(C)nc2sc3c(c2c1N)CCC(O)C3 (stereo unspecified)	-	-	-	?	16.4µM	-
CC(C)CCn1c(/C=C/c2ccccc2)nc2ccccc21	?	.	.	4.3µM	.	.
COc1ccccc1OCc1ccc(C(=O)NCc2cccnc2)o1	-	-	-	-	-	-
CCOC(=O)c1ccc(Nc2ncnc3c2cnn3-c2cccc(Cl)c2)cc1	.	.	.	-	.	.
C=C(C[C@]1(C(=O)OC)CC2(CC=C(C)C)C(=O)C(C(=O)CC(C)C)=C(O)C(CC=C(C)C)(C1)C2=O)C(=O)OC (stereo partly specified)	-	.	.	.	.	.
COc1ccc(/C=C2\SC(=S)N(CCCC(=O)Nc3cccc(C(=O)O)c3)C2=O)cc1OC	.	?	-	-	-	-
O=c1cc(-c2c(F)c(F)c(F)c(F)c2F)oc2ccccc12	-	-	-	-	-	-
COc1ccc(-c2nnc(-c3ccc(N(C)C)cc3)o2)cc1	-	.	.	2.1µM	.	.
Cc1ccc(C(=O)N2CCCCC2)cc1NC1=C(Cl)C(=O)N(Cc2ccccc2)C1=O	.	18µM	-	.	-	-
